Assay outcomes as filed in PubChem BioAssay.
HTR5A inv ctr: inverse agonist of human HTR5A in OPRM1-OPRD1 counter-screen; 0.083% of 340,000 active; HTR5A cell line, luminescence, inverse agonism; inhibition, % at 9.3 µM; AID 504634; P47898; in the data active = inhibition mostly above about 23%, no sharp cut-off; inactive = mostly below about 18%;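 note: 0% = cells with DMSO and 100% = no-cell wells with DMSO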
Target sequence (P47898 whole entry, looked up): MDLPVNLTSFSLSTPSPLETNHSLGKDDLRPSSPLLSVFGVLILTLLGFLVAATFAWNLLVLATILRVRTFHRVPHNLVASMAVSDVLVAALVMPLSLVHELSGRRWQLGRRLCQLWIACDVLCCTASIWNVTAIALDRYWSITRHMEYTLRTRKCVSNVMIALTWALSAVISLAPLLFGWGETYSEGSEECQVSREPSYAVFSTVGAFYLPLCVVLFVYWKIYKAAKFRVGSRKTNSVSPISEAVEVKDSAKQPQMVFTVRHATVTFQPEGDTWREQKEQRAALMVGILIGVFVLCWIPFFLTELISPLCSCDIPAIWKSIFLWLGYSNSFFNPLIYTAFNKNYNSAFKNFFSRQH
OPRM1-OPRD1 inv: inverse agonist of human OPRM1-OPRD1 heterodimerization; cell-based MOR-DOR heterodimer luminescence, inverse agonism; P35372+P41143; AID 504357; 0.21% of 340,000 active; inhibition, % at 9.3 µM; in the data active = inhibition above about 22%, passing the limit was not always enough;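 note: 0% = cells with DMSO and 100% = wells without cells with DMSO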
MOR-DOR ag: agonists of human mu-delta opioid receptor heterodimerization; activation, % at 9.3 µM; cells, OPRM1-OPRD1 heterodimerization, luminescence; 0.3% of 340,000 active; P35372+P41143; AID 504326;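 note: 0% = vehicle-treated cells and 100% = reference agonist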
HTR5A ag ctr: activates human HTR5A in OPRM1-OPRD1 agonist counter-screen; P47898; activation, % at 9.3 µM; 0.61% of 340,000 active; HTR5A agonist assay, luminescence, cell-based; AID 504692; in the data active = activation mostly above about 9.5%, no sharp cut-off; inactive = mostly below about 7.6%;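 note: 0% = cells with vehicle only and 100% = reference agonist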
MOR-DOR ag conf: confirmation of human OPRM1-OPRD1 heterodimerization agonists; 45% of 830 active; activation, % at 9.3 µM; shares compounds with MOR-DOR ag; cells, MOR-DOR heterodimerization, luminescence complementation;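 note: 0% = vehicle-treated cells and 100% = reference agonist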
HTR5A ag counter: activates human HTR5A in OPRM1-OPRD1 agonist counter-screen; shares compounds with MOR-DOR ag; HTR5A agonist counterscreen, cell luminescence; activation, % at 9.3 µM; 8% of 830 active; in the data active = activation above about 17%;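 note: 0% = vehicle-treated cells and 100% = reference agonist response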
* = called active by the depositor; i = inactive; . = no result given. Only some compounds are listed: those with a hit (about 1.1% of all), similar ones and a draw of the others. Cut-off read from the data, not from the text of the source, unless noted: active = activation above about 18%; inactive = the rest.

SMILES	HTR5A inv ctr	OPRM1-OPRD1 inv	MOR-DOR ag	HTR5A ag ctr	MOR-DOR ag conf	HTR5A ag counter
COc1ccc(-n2cc(CNCc3cccnc3)c(-c3cccc(F)c3)n2)cc1	-3.7	-279.1	55.0*	1.3	404.1*	1.7
CCOc1ccc(NC(=S)Nc2ccc3nsnc3c2)cc1	12.3	-138.1	22.2*	4.2	5.6	3.5
CCOC(=O)c1cc(-c2ccccc2)sc1NC(=O)C(C)N1C(=O)c2ccccc2C1=O (centres undefined)	8.7	10.6	-1.5	0.6	.	.
CCN(Cc1ccccc1)S(=O)(=O)c1ccc(C(=O)N(CCCN(C)C)c2nc3ccc(F)cc3s2)cc1	-1.4	i	412.5*	3.6	0.3	2.4
Cc1c(C(C)CCCO)oc(=O)c2c1Oc1c(C)c(C(C)C[C@H](C)O)oc(=O)c1C2 (some centres undefined)	11.7	-0.3	0.1	-4.6	.	.
CN(C)C(CNC(=O)Cc1cccc(C(F)(F)F)c1)c1ccccc1 (centres undefined)	-5.4	i	249.3*	1.9	251.5*	1.1
O=C1/C(=C/c2ccc([N+](=O)[O-])cc2)CCC1C1CCCC1 (centres undefined)	-12.8	-10.5	2.3	3.6	.	.
COc1ccc(CNCc2cn(-c3cccc(F)c3)nc2-c2ccc(C)o2)cc1	1.1	i	120.0*	-0.4	-0.1	0.1
O=C1OCCN1C(=O)[C@H]1[C@H](c2ccc(Cl)cc2)C(c2ccccc2)=NN1c1ccccc1	-20.5	-16.3	3.3	5.5*	.	.
CCN1C(c2ccccc2)=C(c2ccccc2)S/C1=C/C=C1\SC(=S)N(C)C1=O	-31.2	-298.6	47.7*	10.9	441.1*	29.2*
Cc1ccccc1N1CC(O)(c2ccccc2)[N+]2=C1SCC2 (centres undefined)	9.2	i	217.6*	-3.5	222.6*	1.3
O=S(=O)(Nc1cc(Cl)ccc1-n1cncn1)c1cc(Br)ccc1Br	-9.4	1.9	-0.5	-0.5	.	.
CCc1c(N)nc(N)nc1Nc1ccccc1C	12.6	-105.1	21.0*	-3.2	1.0	4.7
CCOC(=O)C1=C(C)Nc2ccccc2N/C1=N\S(=O)(=O)c1ccccc1	1.2	-11.8	1.8	-1.6	.	.
COc1ccc2[nH]c3c(N4CCc5ccccc5C4)ncnc3c2c1	-21.5	-99.3	19.6*	10.3	2.0	6.2
CCOC(=O)c1cc(NC(=O)c2cc(C)on2)cc(C(=O)OCC)c1	-8.2	-118.8	21.9*	7.6	3.3	3.1
CN(CC(=O)Nc1ccc(F)cc1)C(=O)C1Cc2ccccc2CN1S(C)(=O)=O (centres undefined)	10.5	17.3	-3.3	-4.3	.	.
Cc1ccn2cc(-c3cc4ccccc4oc3=O)nc2c1	-17.5	-102.4	19.7*	-0.5	11.9	5.5
Cc1c(CCOC(=O)c2ccccc2)sc[n+]1CC(=O)c1ccc(Br)cc1	-17.2	-288.0	35.7*	5.8	54.0*	-1.0
Cc1cccc(OCc2nnc(SCC(=O)c3c(N)n(C4CC4)c(=O)[nH]c3=O)o2)c1	-3.3	3.3	-0.5	1.1	.	.
COc1ccc(Cl)cc1NS(=O)(=O)c1cccc(C(=O)NC2CCN(Cc3ccccc3)CC2)c1	0.5	-76.1	18.4*	-0.2	25.8*	1.2
CCCOc1ccc2cc(C(=O)NCc3ccccc3)c(=O)oc2c1	2.0	-24.5	3.0	-0.7	.	.
COC(=O)C1CCN(C(=O)COC(=O)c2cc([N+](=O)[O-])ccc2N2CCOCC2)CC1	18.5	12.7	-3.2	4.9	.	.
CCCCCCCN(C(=O)CCl)c1cccc(C)c1	-128.7	-426.3	79.3*	84.4*	.	.
Cn1cc(CN2CCC(n3nccc3NC(=O)CCCc3ccccc3)CC2)cn1	24.8	-0.2	0.0	2.9	.	.
SMILES	HTR5A inv ctr	OPRM1-OPRD1 inv	MOR-DOR ag	HTR5A ag ctr	MOR-DOR ag conf	HTR5A ag counter
CSc1ncccc1C(=O)OCC(=O)N(C)c1c(N)n(Cc2ccccc2)c(=O)[nH]c1=O	13.7	12.6	-1.9	1.3	.	.
Cc1ccc(N2CCN(c3ccc(NCc4nc5ccccc5n4C)cc3)CC2)cc1	8.7	i	282.8*	-3.2	45.9*	30.1*
COc1ccc(Oc2ccc(C(F)(F)F)cc2N)cc1	-15.6	-89.5	18.3*	-0.5	7.5	0.0
S=C(NCCc1ccccc1)N1CCN(C23CC4CC(CC(C4)C2)C3)CC1	7.1	-96.0	20.3*	-2.8	9.7	0.6
CCN1CCN(Cc2ccc(NC(=O)c3ccc(C)c(NC(=O)c4c[nH]c5cc(C(F)(F)F)ccc5c4=O)c3)cc2C(F)(F)F)CC1	-11.9	-285.8	46.7*	-0.2	39.2*	3.3
Cc1ccc2[nH]c3c(N4CCc5ccccc5C4)ncnc3c2c1	-4.0	i	371.4*	4.7	14.6	19.4*
CN1CCN(c2ccc(NC(=O)c3ccc(-c4cccc([N+](=O)[O-])c4)o3)cc2)CC1	9.3	i	99.7*	-3.6	93.3*	5.0
COc1ccc(C2C(=O)NN=C2C)cc1 (centres undefined)	17.7	12.2	-2.8	-4.6	.	.
COc1ccc(S(=O)(=O)N2CCOCC2)cc1NC(=O)CSc1nnc2n1CCCCC2	2.1	0.7	-0.2	-1.7	.	.
CCn1c(/C=C/c2c(C)[nH]c3ccccc23)nc2ccccc2c1=O	-1.0	-146.3	27.4*	-1.6	0.9	-1.0
COc1ccc(C(CNC(=O)C(C)c2ccc3cc(OC)ccc3c2)N(C)C)cc1 (centres undefined)	-15.5	-187.9	23.3*	5.2	55.8*	-3.9
CCNS(=O)(=O)c1ccc(NC(=O)Nc2ccc3c(c2)OCO3)cc1	17.6	-362.3	110.6*	5.5	72.7*	-0.2
COc1ccc(C2NS(=O)(=O)OCC2C)cc1 (centres undefined)	-24.2	6.1	-1.1	3.3	.	.
CC(=O)N(/N=C1/C(=O)Nc2ccccc21)c1ccccc1	-0.6	-12.2	2.2	0.1	.	.
Cc1ccccc1NC(=O)C(=O)c1cn(C)c2ccccc12	-8.3	-115.8	23.9*	2.6	0.6	-1.4
CCN(CC)CCn1c2ccccc2c(=O)c2c(O)ccc(O)c21	-2.1	-100.2	19.5*	0.6	9.4	0.5
Cc1cc(S(=O)(=O)Nc2noc3ccccc23)ccc1F	13.4	8.2	-1.8	-3.8	.	.
CCCCn1c(N)c(N(CCC(C)C)C(=O)CSc2nc3ccccc3n2C)c(=O)[nH]c1=O	-43.4	0.6	-0.1	15.6	.	.
OC(COC(c1ccccc1)c1ccccc1)CN1CCN(c2cccc(Cl)c2)CC1 (centres undefined)	-23.3	-1.1	0.2	8.7	.	.
COc1ccc(NC(=O)COC(=O)[C@@H]2CCCN2S(=O)(=O)c2ccccc2F)c(OC)c1	-16.1	5.7	-1.1	5.7	.	.
COc1cc(C(=O)NCC(c2cccs2)N(C)C)cc(Cl)c1OC(C)C (centres undefined)	4.2	-244.1	48.0*	-1.6	3.7	-0.6
CN(C)CCCN(C(=O)c1ccc(S(=O)(=O)N(C)Cc2ccccc2)cc1)c1nc2c(F)cccc2s1	3.1	-244.2	47.1*	0.5	107.7*	-2.9
CC/C(=N\NC(=O)c1ccc(CN(C)S(=O)(=O)c2ccc(C)cc2)cc1)c1ccc(OC(F)F)cc1	-6.3	-165.1	31.2*	-0.1	0.8	1.0
COc1ccc(OC)c(/C=C/c2nc3ccccc3[nH]c2=O)c1	-17.2	-115.5	20.7*	7.1	7.3	7.9
